KKLEB cytotox – counter-screen for CF NF-kB inhibitors: cytotoxicity. KKLEB CF airway cells viability, ATPlite luminescence, overnight; active compounds read low; cells stimulated with P. aeruginosa culture filtrate. activity change (cytotoxicity), % at 5 µM. actives 0.36% (n = 360,000);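 active means corrected activity change at or below -50% at 5 µM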
ABHD5 PLIN5 PPI – blocks binding of human ABHD5 to perilipin-5. Split G. princeps luciferase complementation, luminescence, 4 h. actives 0.78% (n = 360,000). AID 602281. inhibition, % at 4 µM. Q00G26+Q8WTS1;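 active means inhibition above the mean inhibition across every tested compound plus 3 SD, cut at about 22% in these data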
CF NFkB inh – cystic fibrosis NF-kB activation inhibition; KKLEB NF-kB-GFP reporter, PAF-induced, GFP fluorescence overnight; inhibition, % at 5 µM; actives 0.86% (n = 360,000);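 active means at least 50% inhibition at 5 µM, scaled per plate between neutral and stimulator controls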;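 further: PAF is a Pseudomonas aeruginosa culture filtrate used as stimulus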
HIF-2a block – inhibitors of HIF-2a. actives 0.72% (n = 360,000). 786-0 RCC cells HIF-2a reporter, luciferase luminescence, overnight. inhibition, % at 18.8 µM. AID 624352;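 active means inhibition of the luminescence signal of 40% or more relative to plate controls, in a single-dose primary screen at 18.75 µM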
Mdm2-MdmX inh – inhibitors of human Mdm2/MdmX interaction; O15151+Q00987; SaOS-2 split-luciferase Mdm2/MdmX complementation, luminescence; inhibition, % at 8 µM; actives 3% (n = 330,000); AID 485346;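 active means inhibition of at least 50% at 8 µM in the primary screen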
Target sequence (O15151 whole entry, looked up): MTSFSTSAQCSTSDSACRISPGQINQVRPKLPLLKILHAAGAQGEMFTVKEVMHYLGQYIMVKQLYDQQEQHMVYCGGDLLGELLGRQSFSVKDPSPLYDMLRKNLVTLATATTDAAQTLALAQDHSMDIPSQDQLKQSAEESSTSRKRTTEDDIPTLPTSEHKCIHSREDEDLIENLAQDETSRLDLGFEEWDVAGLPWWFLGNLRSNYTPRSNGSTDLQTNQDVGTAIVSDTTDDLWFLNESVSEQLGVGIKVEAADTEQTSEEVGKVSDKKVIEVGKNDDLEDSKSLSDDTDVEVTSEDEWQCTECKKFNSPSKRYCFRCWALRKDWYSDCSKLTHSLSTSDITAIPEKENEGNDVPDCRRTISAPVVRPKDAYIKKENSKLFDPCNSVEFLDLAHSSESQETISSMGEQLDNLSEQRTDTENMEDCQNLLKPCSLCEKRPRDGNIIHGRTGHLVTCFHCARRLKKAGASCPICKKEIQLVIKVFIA
Target sequence (Q00987 whole entry, looked up): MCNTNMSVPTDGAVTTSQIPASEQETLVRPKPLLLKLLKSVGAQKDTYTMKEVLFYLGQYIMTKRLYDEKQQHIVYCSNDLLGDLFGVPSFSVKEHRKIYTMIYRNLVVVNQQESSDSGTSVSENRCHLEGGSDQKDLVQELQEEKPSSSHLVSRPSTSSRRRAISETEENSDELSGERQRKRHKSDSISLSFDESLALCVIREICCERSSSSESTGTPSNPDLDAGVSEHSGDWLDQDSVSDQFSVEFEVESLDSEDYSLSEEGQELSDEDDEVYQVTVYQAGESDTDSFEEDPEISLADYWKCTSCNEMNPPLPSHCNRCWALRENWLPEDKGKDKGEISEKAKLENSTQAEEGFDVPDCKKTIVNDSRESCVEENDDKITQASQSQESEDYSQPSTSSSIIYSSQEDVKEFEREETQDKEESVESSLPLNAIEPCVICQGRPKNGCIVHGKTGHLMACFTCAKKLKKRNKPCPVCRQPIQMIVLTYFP
Peg3 prom inh – inhibitors of Peg3 promoter. HeLa PEG-Prom luciferase reporter, luminescence, overnight. inhibition, % at 20 µM. actives 1.7% (n = 360,000). AID 588405;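 active means inhibition of at least 50% at 20 µM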
Mdm2 MdmX conf – confirmation of human Mdm2/MdmX interaction inhibitors | shares compounds with Mdm2-MdmX inh | inhibition, % at 8 µM | AID 489028 | Mdm2-MdmX binding, luminescent assay | actives 55% (n = 10,000); in the data active means inhibition above about 40%
Full FLuc ctr – full-length luciferase inhibition in Mdm2/MdmX counter-screen. AID 504607. actives 77% (n = 6,200). SaOS-2 full-length luciferase counterscreen, luminescence. shares compounds with Mdm2-MdmX inh. inhibition, % at 8 µM;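 active means mean inhibition at 8 µM reaching about 37%, which flags the compound as non-specific, limit read from the data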;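 further: p53-null SaOS-2 cells with luciferase driven by a doxycycline-inducible promoter; compound on cells about two nights before reading with doxycycline added after day one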
Each line names hits and unclear results; the compound was inactive in the other large screens (follow-up assays come after a bar, where shown). Hits are enriched below; roughly 4.6% of the tested compounds scored in any of these assays.

Nc1ccc2c(c1)C1(CCC2)NC(=O)NC1=O (configuration not stated)	none (no result: Mdm2-MdmX inh)
COc1ccc(C2CC(O)(c3ccccc3)Oc3c(C)ccc(C)c32)cc1 (configuration not stated)	Mdm2-MdmX inh 51 | Mdm2 MdmX conf inactive
O=C(c1cc2ccccc2o1)N1CCN(c2ccccn2)CC1	none
CCc1ccc(Nc2nc(N)nc(CSc3nnnn3-c3ccccc3)n2)cc1	Mdm2-MdmX inh 60 | Mdm2 MdmX conf 62 | Full FLuc ctr 48
CCn1c(SCC(=O)Nc2cc(C)on2)nc2c([nH]c3ccccc32)c1=O	Mdm2-MdmX inh 65 | Mdm2 MdmX conf inactive
CNC(=O)c1c(NC(=O)C2=COCCO2)sc2c1CCCC2	none
COc1ccc(CCNC(=O)NCCc2c[nH]c3ccccc23)cc1OC	none
COc1ccc(S(=O)(=O)N2CCCC2CNC(=O)C(=O)NCCc2ccccc2)cc1 (configuration not stated)	Mdm2-MdmX inh 60 | Mdm2 MdmX conf 67 | Full FLuc ctr 64
O=C(Nc1ccc(N2CCN(C(=O)c3ccco3)CC2)c(Cl)c1)c1cc2ccccc2o1	Mdm2-MdmX inh 100, Peg3 prom inh 100 | Mdm2 MdmX conf 75 | Full FLuc ctr 51
Nn1c(SCC(=O)Nc2ccccc2C(F)(F)F)nncc1=O	none
Nc1nonc1-n1nnc(C(=O)N/N=C/c2cc(Cl)ccc2O)c1CN1CCCCCC1	Mdm2-MdmX inh 68, Peg3 prom inh 54 | Mdm2 MdmX conf 56 | Full FLuc ctr inactive
O=c1oc2ccccc2cc1-c1csc(Nc2nc3c(F)cccc3s2)n1	Mdm2-MdmX inh 70 | Mdm2 MdmX conf 70 | Full FLuc ctr 107
CC(C)C(CCNCc1ccccn1)c1ccc(Cl)cc1 (configuration not stated)	none
CN(C(=O)c1ccc(NC(=O)Cc2cccc(NC(=O)C3CCN(C(=O)C4CC4)CC3)c2)cc1)C1CC1	none (no result: Mdm2-MdmX inh)
COc1ccc(CNCCC(c2ccc(OC(C)C)cc2)C(C)C)cc1OC (configuration not stated)	Mdm2-MdmX inh 77 | Mdm2 MdmX conf 50 | Full FLuc ctr 67
CN1CCN(S(=O)(=O)c2ccc(SCCOc3ccc(Cl)cc3)nc2)CC1	Mdm2-MdmX inh 59 | Mdm2 MdmX conf inactive
O=C(NCc1ccccc1Cl)[C@H]1CCCN1C(=O)[C@H]1CCCN1C(=O)c1cccc2ccccc12	none (no result: KKLEB cytotox, CF NFkB inh, Mdm2-MdmX inh, Peg3 prom inh)
CCN(c1ccc(OC)cc1)S(=O)(=O)c1ccc(-c2cc(C)no2)s1	Mdm2-MdmX inh 57 | Mdm2 MdmX conf 48 | Full FLuc ctr 59
COc1cccc(CNC(=O)CCC(=O)N2CCOCC2)c1	none
Cc1cccc(C)c1OCC(=O)N/N=C/c1ccc2c(c1)OCO2	Mdm2-MdmX inh 50.2 | Mdm2 MdmX conf 58.9 | Full FLuc ctr 55.9
CC(=O)Nc1cccc(C(=O)/C=C/c2ccc(/C=C/C(=O)c3cccc(NC(C)=O)c3)cc2)c1	Mdm2-MdmX inh 98 (no result: KKLEB cytotox, ABHD5 PLIN5 PPI, CF NFkB inh, HIF-2a block, Peg3 prom inh) | Mdm2 MdmX conf inactive
COC(=O)[C@@]12C[C@@H](CC(=O)N3CCN(C(=O)c4ccco4)CC3)C(=O)N(Cc3ccc4c(c3)OCO4)C1=CCC(C)(C)C2	none (no result: KKLEB cytotox, CF NFkB inh, Mdm2-MdmX inh, Peg3 prom inh)
CNc1cncc(-c2ccc(F)c(F)c2)n1	none (no result: Mdm2-MdmX inh)
CCCN(C(=O)COC(=O)CSc1ccc([N+](=O)[O-])cc1)C1CCS(=O)(=O)C1 (configuration not stated)	none
Cc1nc(Nc2ccncc2)c2oc3ccccc3c2n1	Mdm2-MdmX inh 72.5 | Mdm2 MdmX conf 54.8 | Full FLuc ctr 47.5
CN(Cc1nc2ccccc2c(=O)[nH]1)C(=O)c1cccc(S(=O)(=O)N2CCc3ccccc32)c1	Mdm2-MdmX inh 81 | Mdm2 MdmX conf 55 | Full FLuc ctr 68
CCN(CC)C1CCN(C(=O)c2ccc(OC3CCN(CCc4ccccc4)CC3)cc2)C1 (configuration not stated)	Mdm2-MdmX inh 55.5 | Mdm2 MdmX conf 43.6 | Full FLuc ctr 73.5
C=CCn1c(SCC(=O)Nc2cc(C)on2)nnc1-c1ccccc1F	none
CC(C)C[C@@H]1CN(CCCC[C@H]2CNC(=O)C(=O)N2CCC2CCCCC2)C(=O)C(=O)N1CC1CCCCC1	none (no result: KKLEB cytotox, CF NFkB inh, Mdm2-MdmX inh, Peg3 prom inh)
CCOc1ccc(-n2nnnc2SCC(=O)Nc2cccc(O)c2)cc1	none
COc1cc([C@H]2c3[nH]c4ccccc4c3C[C@H]3C(=O)N4[C@@H](c5cc(OC)c(OC)c(OC)c5)c5[nH]c6ccccc6c5C[C@H]4C(=O)N23)cc(OC)c1OC	HIF-2a block 52, Mdm2-MdmX inh 79 | Mdm2 MdmX conf inactive
CNC(=S)Nc1cccc2[nH]ncc12	none
COc1cc(/C=C2/SC(=Nc3ccc(O)cc3)NC2=O)cc(OC)c1O	Mdm2-MdmX inh 62 | Mdm2 MdmX conf 61 | Full FLuc ctr 62
Cc1cc(NC(=O)CSc2nnc(-c3ccccc3)c(-c3ccccc3)n2)no1	Mdm2-MdmX inh 53 | Mdm2 MdmX conf 56 | Full FLuc ctr 47
COc1ccccc1C(=O)NNC(=O)CCCN1C(=O)/C(=C/c2cccs2)SC1=S	Mdm2-MdmX inh 72 | Mdm2 MdmX conf 77 | Full FLuc ctr 63
COC(=O)c1[nH]c2ccc(F)cc2c1NS(=O)(=O)c1ccc(OC)cc1	Mdm2-MdmX inh 57 | Mdm2 MdmX conf 58 | Full FLuc ctr 62
CC(=O)c1ccc(NC(=O)CSc2nc(C3CC3)nc3ccccc23)cc1	Mdm2-MdmX inh 64 | Mdm2 MdmX conf inactive
Cc1ccc(S(=O)(=O)N/N=C\c2cn(CC(N)=O)c3ccccc23)cc1C	Mdm2-MdmX inh 52 | Mdm2 MdmX conf inactive
Clc1ccc(-n2ncc3c(NCc4ccco4)ncnc32)cc1	none
COC(=O)c1cc(C(=O)OCC(=O)NCc2cccs2)cc([N+](=O)[O-])c1	none
COc1ccc(C(=O)N/C(=C\c2ccc(-c3cccc([N+](=O)[O-])c3)o2)C(=O)NCCCN2CCOCC2)cc1	none (no result: Mdm2-MdmX inh)
Cc1oc2c(c1C(=O)NCc1cccnc1)C(=O)c1ccccc1C2=O	Mdm2-MdmX inh 99 (no result: KKLEB cytotox, ABHD5 PLIN5 PPI, CF NFkB inh, HIF-2a block, Peg3 prom inh) | Mdm2 MdmX conf 98 | Full FLuc ctr inactive
Cc1ccc(S(=O)(=O)NC(=O)NC2=NC(C)(C)N(c3ccc(Cl)c(Cl)c3)C(N)=N2)cc1	none (no result: Mdm2-MdmX inh)
CN(C)CCCNc1ncnc2c1c(-c1ccccc1)cn2-c1ccccc1	Mdm2-MdmX inh 61 | Mdm2 MdmX conf 42 | Full FLuc ctr 89
N/C(=N\OC(=O)c1ccc(=O)n(Cc2ccc(Cl)cc2)c1)c1ccccn1	Mdm2-MdmX inh 67 | Mdm2 MdmX conf inactive

Compound activity (PubChem)
